# Data published in PubChem BioAssay (NCI).
# About 79,000 compounds went through this panel and 15% of them were active in at least one assay; those are over-represented in the sample as a whole. A number with no mark means an inactive call. Activity calls are given as the source filed them. Cut-off read from the data, not from the text of the source: active = growth inhibition above about 70%; inactive = the rest.
# How the values were obtained:
# [1] = NCI Yeast Anticancer Drug Screen. Data for the rad50 strain (AID 155);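 note: 0% = growth of vehicle-only cultures of the same strain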; conditions: S. cerevisiae rad50 strain growth inhibition; at 50.0 µM; hits give high values
# Method in brief: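 A DNA repair-deficient yeast mutant serves as the test organism; compound-induced growth inhibition is calculated against vehicle-treated cells.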
# [2] = NCI Yeast Anticancer Drug Screen. Data for the mec2-1 strain (AID 157); conditions: S. cerevisiae mec2-1 strain, at 50.0 µM, hits give high values
# Method in brief: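 Using mec2-1 yeast: add compound, measure growth, express inhibition versus vehicle-treated cultures.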
# [3] = NCI Yeast Anticancer Drug Screen. Data for the sgs1 mgt1 strain (AID 161);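 note: 0% = growth of cultures given vehicle only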; conditions: S. cerevisiae sgs1 mgt1 strain, at 50.0 µM, hits give high values
# Method in brief: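 Yeast cells carrying a defined DNA-repair defect were exposed to test compounds. Growth inhibition was measured relative to vehicle-treated controls.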
# [4] = NCI Yeast Anticancer Drug Screen. Data for the cln2 rad14 strain (AID 165);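 note: 0% = growth equal to vehicle treated cultures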; conditions: S. cerevisiae cln2 rad14 strain, at 50.0 µM, hits give high values
# Method in brief: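 Yeast strain cln2 rad14, bearing defects in cell cycle control and DNA repair, serves as the test system; values reflect growth inhibition compared with vehicle.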
# [5] = NCI Yeast Anticancer Drug Screen. Data for the bub3 strain (AID 167); conditions: S. cerevisiae bub3 mutant strain, at 50.0 µM, hits give high values
# Method in brief: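 Inhibition values come from growth of compound-treated mutant yeast normalised to vehicle-treated controls.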
# [6] = NCI Yeast Anticancer Drug Screen. Data for the mlh1 rad18 strain (AID 175); conditions: S. cerevisiae mlh1 rad18 strain growth inhibition; at 50.0 µM; hits give high values
# Method in brief: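 Steps: expose repair-defective yeast to compound; measure growth; express inhibition against vehicle-treated controls.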
Structure (SMILES),growth inhibition [1],growth inhibition [2],growth inhibition [3],growth inhibition [4],growth inhibition [5],growth inhibition [6]
CC(C)c1ccc(C(C)(C)O)cc1,4.75%,15.7%,-19.8%,-7.8%,-6.8%,-17.6%
CCCCc1nc2c([nH]1)c(=O)n(C)c(=O)n2C,8.1%,-10.9%,5.2%,4.85%,-36.5%,4.25%
Cc1ccc(C)c(CNC(=O)Nc2ccccc2Cl)c1,12.4%,-14.3%,-22.8%,6.75%,5.35%,-18.2%
Cc1ccc(/C(O)=C/c2nc3c(nc2NC24CC5CC(CC(C5)C2)C4)c(=O)oc2ccccc23)cc1,5.65%,-0.65%,-6.7%,-3.7%,6.1%,1.85%
O=[N+]([O-])c1ccc(S(=O)(=O)c2ccc(NCN3CCCCC3)cc2)cc1,25.1%,6.2%,26.9%,-3.95%,13.7%,17.6%
O=c1oc2ccccc2cc1-n1nnc2ccccc21,-2.65%,11.1%,18.9%,2%,16.1%,21%
CCOC(=O)c1c2cccccc-2nc1Nc1cccc2c(C)ccnc12,11.7%,-21%,-2.8%,9.7%,-16.1%,5.55%
CCC(C(=O)c1ccccc1)C1(C(=O)OC)NC(=S)NC(=O)C1C#N (stereo unspecified),3.25%,-2.85%,-2.55%,-17.9%,-8.05%,4%
CCn1c2ccccc2c2cc(/C=N/N=C/c3ccc4c(c3)c3ccccc3n4CC)ccc21,-17.8%,5.15%,-11.6%,-13.7%,-1.8%,-18.9%
CC(C)(C)c1ccc(OCCOCCCl)c(Cl)c1,17.1%,15.4%,14.6%,-19.9%,8.65%,15.2%
CCc1c(C)c(C#N)c(=S)n(C2OC(CO)C(O)C(O)C2O)c1C (stereo unspecified),-61.8%,3.95%,-19.7%,9.4%,8.35%,-4%
CC1=C(O)c2cn(C)cc2C(=O)C1=O,26.1%,24.9%,18%,26.6%,31.9%,28.3%
Fc1ccc(NC(=S)Nc2ccccn2)cc1,4.05%,-6.4%,-4.25%,-59.5%,6.05%,19.9%
N#Cc1c(/C=C/c2ccccc2)c2c([nH]c1=S)CCCCC2,0.35%,-17.5%,16.1%,26.8%,16.9%,19.1%
COc1ccc(/C=C2\N=C(c3ccccc3)OC2=O)c(Cl)c1OC,-9.35%,-3.5%,-25%,1.6%,-5.25%,-3%
CC(C)C1CCC(C)(C=O)C1 (stereo unspecified),-19.7%,-0.5%,-14.3%,-7.85%,-5.75%,-26.9%
CCOc1c(OC)cc(-c2nnc(SCCN(CC)CC)o2)cc1OC,11.4%,0.35%,7.1%,16.7%,0.15%,-7.05%
COC(C)CCOC(=O)c1ccccc1 (stereo unspecified),-33%,-17.6%,-14.2%,-29.7%,-29.9%,-31.2%
CCCCOc1ccc(C=Nc2ccc(C)cc2)cc1,-6.15%,-6.2%,-2.45%,-8.5%,7.3%,-20.7%
COC(=O)C1CC23CCCC12CC3 (stereo unspecified),21.6%,-1.25%,2.3%,-66.7%,8.05%,-7.05%
CCC(C)CN1C(=O)NC(C)(Cc2ccccc2)C1=O (stereo unspecified),18.6%,1.25%,1.15%,16.8%,7.85%,4.25%

Structure (SMILES),growth inhibition [1],growth inhibition [2],growth inhibition [3],growth inhibition [4],growth inhibition [5],growth inhibition [6]
COc1cc(/C=C2\C=Nc3ccccc32)ccc1O,27.8%,23.9%,38%,20.3%,40.3%,35.7%
COc1ccc(C2=C(c3ccccc3)C(=O)C(c3ccccc3)=C2c2ccccc2)cc1,-12.9%,-12.9%,-8.7%,13.2%,-1.7%,-6.05%
Cc1ccc(C)c(NC(=O)Nc2cccc(Cl)c2)c1,-6.1%,21.2%,-5.85%,-4.95%,9.4%,-7.65%
N#CC1C(=O)NC(=O)C(C#N)C12CCCC2 (stereo unspecified),-3.65%,-9.2%,5.25%,-22.2%,10.9%,10.7%
O=C(N/N=C\c1ccc(Cl)cc1)c1ccccc1,8%,6.9%,-0.1%,4.45%,7.05%,-4.55%
COCCCn1cnn2c(=O)c3ccccc3nc2c1=O,-12%,2.85%,23.8%,12.4%,21.3%,6.25%
Cc1ccc2nc(Nc3ccc(Cl)cc3)cc(C(O)C3CCCCN3)c2c1 (stereo unspecified),99.5% (active),99.8% (active),99.7% (active),99.2% (active),88.8% (active),99.5% (active)
O=C(C[n+]1cccc(C(=O)Nc2ccc(Cl)cc2)c1)Nc1ccccc1,-10.9%,-13.7%,-2.45%,15.2%,-4.35%,0.65%
Cc1cccc(C)c1NC(=O)C(=O)C(C(=O)c1ccccc1-c1ccccc1)C1OC(=O)c2ccccc21 (stereo unspecified),26.6%,15.4%,12.2%,-29.6%,2.2%,23.6%
COC(=O)CCCC(NC(=O)c1ccc([N+](=O)[O-])cc1)C(=O)OC (stereo unspecified),19.1%,-9.45%,13.9%,5.45%,13.7%,14.9%
CCOC(=O)C1=CCOc2cc(N(C)C)ccc21,-9.25%,9.15%,-1.25%,32.4%,8.75%,-6.9%
NC(=S)N/N=C/c1ccco1,-26.2%,-11.3%,-18.3%,-67.2%,-23.9%,-8.2%
CCCCCCCC/C=C\CCCCCCCC(=O)OC,33.5%,43.8%,49.3%,-32.1%,44%,49%
CC(=O)OCC1OC(n2cnc([N+](=O)[O-])c2C#N)C(OC(C)=O)C1OC(C)=O (stereo unspecified),28.6%,14.7%,22.3%,30.1%,3.45%,34.3%
CCCCN(C(=O)CCC)c1ccccc1,-71.1%,-0.75%,-11.9%,-40%,-11.2%,-10.1%
NCCNCCCCCCNC(=O)c1cccc2cc3ccccc3nc12,-6.7%,-25.4%,-30.1%,-7.55%,-14%,-102%
CSCCC(NC(=O)OC(C)(C)C)C(=O)NCCNc1ccc(NCCNC(=O)C(CCSC)NC(=O)OC(C)(C)C)c2c1C(=O)c1ccccc1C2=O (stereo unspecified),19.4%,7.9%,-24.2%,3.85%,-9.5%,-43.3%
Cc1cc(C)c(CCC(=O)O)c(C)c1,6.95%,4.8%,-0.3%,6.6%,-7.1%,-1.25%
CN(C)CC1CCC/C1=N/OC(=O)c1ccccc1 (stereo unspecified),6.85%,-6.7%,-20%,-17.9%,-6.4%,16.9%
CC(=O)Nc1cc(Cl)cc2c1[nH]c(=O)c1ccccc12,9.75%,5.35%,-2%,-7%,9.25%,1.05%
